Measurements taken from PubChem BioAssay AID1259313 (Sanford-Burnham Center for Chemical Genomics, 2017).
About 8,500 (2.5%) of roughly 340,000 compounds were called active.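 How the source made its calls: active means melting temperature shift of at least 10% of the positive control shift, at one fixed dose; inactive means the rest.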 The list comes from a sample in which actives are over-represented; it also holds similar structures and randomly drawn compounds.

What follows are compounds tested on Glutamate receptor ionotropic, NMDA 3A (GRIN3A) ligand-binding domain (assay: binders of NR3A ligand-binding domain, primary screen, biophysical, differential scanning fluorimetry, uHTS (AID 1259313)). Conditions: NR3A LBD differential scanning fluorimetry, at 25 µM, hits give high values, 0% = protein alone, 100% = glycine-bound protein.

Tm shift relative to glycine control, inactive:
COC(=O)c1c(NC(C)=O)sc(C(=O)Nc2ccccc2OC)c1C -3.42%
Brc1ccc(-c2nnc(-c3ccccc3)o2)o1 -0.09%
COCc1nnc(NC(=O)c2ccc3c(c2)OCO3)s1 -0.5%
COc1ccc([C@H]2[C@H](C(C)=O)N3N=Cc4ccccc4C3C23C(=O)OC(C)(C)OC3=O)cc1 (some centres undefined) 1.26%
COc1ccc(N2CCN(C(=O)CNC(=O)c3ccc(C(C)(C)C)cc3)CC2)cc1 3.46%
CCCCNC(=O)c1onc(CSc2cccc(OC)c2)c1C(=O)O 3.23%
O=C(Nc1sc2c(c1C(=O)O)CCC2)c1ccccc1F 1.58%
CC(C)(C)NC(=O)NC(=O)COC(=O)C1c2ccccc2Oc2ccccc21 -5.02%
CC(Oc1cccc(NC(=O)c2cccs2)c1)C(=O)c1ccccc1 (centres undefined) -12.8%
Fc1ccc(OCc2nn3c(Cn4nnc5ccccc54)nnc3s2)cc1 2.39%
COc1ccc(C(=O)NC(Cc2ccc(OC(=O)c3ccc(OC)cc3)cc2)C(=O)O)cc1 (centres undefined) 1.26%
COc1cc(/C=C2\CCCc3c2nc2ccccc2c3C(=O)O)cc(Cl)c1O -0.18%
CCC(C(=O)OCC(=O)Nc1c(Cl)cc(Cl)cc1Cl)c1ccccc1 (centres undefined) -8.02%
COC(=O)c1ccc(NC(=O)c2ccccc2NS(=O)(=O)c2ccccc2)cc1 2.17%
COc1ccc(C2c3[nH]c4ccccc4c3C[C@H]3C(=O)N(CC(C)C)CC(=O)N23)c(OC)c1 (some centres undefined) -1.75%
CNC(=O)c1nnn(-c2ccccc2)c1C(=O)NC 4.23%
CCCCCNC(=O)c1cccnc1SCC(=O)Nc1ccccc1OC 8.62%
COc1ccc2c(c1)OC(O)(C(F)(F)C(F)F)CC2=O (centres undefined) -0.91%
CCOc1ccc(Nc2nc(Cc3nnc(SCC(=O)c4ccc(C)cc4)o3)cs2)cc1 -12.6%
CC(C(=O)NC1CCS(=O)(=O)C1)N1C(=O)/C(=C/c2ccc(Cl)cc2)SC1=S (centres undefined) -5.79%
Cc1cccc(NC(=S)NC23CN4CN(CN(C4)C2)C3)c1 -2.24%
NC(=O)C[n+]1cccc(C(N)=O)c1 -0.09%
CCN([C@H](CO)C(C)C)S(=O)(=O)c1ccccc1Br -1.23%
Cc1cccc(NC(=S)N2CCC(O)CC2)c1C 1.31%
OC(CNCc1ccc(Cl)c(Cl)c1)c1ccccc1 (centres undefined) 2.04%
O=C(Nc1cc(S(=O)(=O)N2CCOCC2)ccc1Cl)c1cc(=O)c2ccccc2o1 0.31%
c1ccc2cc3c(NCCN4CCOCC4)ccnc3cc2c1 -8.16%
COCc1nc2ccccc2n1Cc1ccccc1Br -1.6%
Cc1ccc(C(=O)COC(=O)CCN2C(=O)C3C4CCC(C4)C3C2=O)cc1C (centres undefined) 1.5%
O=C(CCNC(=O)c1ccccc1)NN=Cc1ccc(Br)o1 -3.41%
C=CCNC(=O)C1CC2c3ccccc3C1c1ccccc12 (centres undefined) 1.25%
CCOC(=O)C(=Cc1ccccc1OC)C(=O)OCC 0.09%
Cc1noc(C)c1CSCC(=O)Nc1nc2ccc(Oc3ccccc3)cc2s1 0.97%
C#CCNC(=O)C1=C[C@@H](c2ccccc2)[C@H](CCCO)[C@@H](OCC)O1 -1.23%
COC(=O)c1ccc(NC(=O)c2cc(Cl)ccc2OC)cc1 -3.8%
Cc1ccc2cc(C)c(N3CCN(c4ccc(F)cc4)CC3)nc2c1 1.71%
CC(=O)c1ccc(N2CCN(S(=O)(=O)c3ccc4c(c3)CC(=O)N4C)CC2)cc1 4.97%
O=C(C[n+]1ccc2c(c1)nnn2-c1ccccc1)c1ccc(Cl)cc1 -2.3%
CCCn1nc(C(=O)Nc2ccc3nc(C)sc3c2)c2ccccc2c1=O -1.69%
CN(Cc1ccccc1)C(=O)CCNC(=O)Cn1cnc2ccccc2c1=O 1.47%
CC(Oc1ccccc1[N+](=O)[O-])C(=O)N/N=C/c1ccoc1 (centres undefined) -0.52%
C=CCn1cnc2scc(-c3ccccc3)c2c1=O 5.11%
O=C(Nc1ccnn1C1CCN(Cc2cccc(OCCO)c2)CC1)C1CCCC1 0.6%
O=C(c1ccccc1)C(Cn1cncn1)C(Sc1ccccc1)c1ccccc1 (centres undefined) 0.35%
CCCCN(CC)C(=O)C1CCCN(S(=O)(=O)c2cccc3nsnc23)C1 (centres undefined) -4.45%
CNC(=O)C1CCN(S(=O)(=O)c2c(C)noc2/C=C/c2cccc(C)c2)CC1 1.97%
O=C(CN(Cc1ccc(Br)cc1)S(=O)(=O)c1ccccc1)NCc1ccncc1 0.51%
O=C1NC(c2ccc(-c3ccccc3[N+](=O)[O-])o2)C(C(=O)c2ccc(Cl)cc2)C(O)(C(F)(F)F)N1 (centres undefined) -17.2%
COc1ccc(Cl)cc1NC(=O)COc1ccc2c(c1)OCO2 -1.71%
CC(C)c1cc(CN2CCOCC2)cc(C(C)C)c1O -0.77%
Cc1ccc(NC(=O)Cc2nc(COC(=O)C(C)NS(=O)(=O)c3ccc(C)cc3)cs2)cc1 (centres undefined) -1.68%
CC1CN(c2cc(=O)n(Cc3ccc(F)cc3)c(=O)[nH]2)CC(C)O1 (centres undefined) -2.45%
CNc1nccc(-c2ccc(Cl)cc2)c1C#N -0.74%
CC(=O)N(CN1C(=O)C2C3C=CC(C3)C2C1=O)c1cccc(Cl)c1 (centres undefined) -2.44%
C[C@@H](NC(=O)OC(C)(C)C)c1nnc(S(=O)(=O)Cc2ccccc2)o1 0%
CCc1cc(C(=O)c2ccc(OC)cc2)c(NC(=O)CN2CCN(C)CC2)s1 -0.69%
C/C(=N/NC(=O)C1COc2ccccc2O1)c1ccco1 (centres undefined) 0.45%
O=c1[nH]c2c(c(=O)n1-c1ccccc1)CCO2 1.26%
CC/C(=N\O)C(C)(C)/[N+]([O-])=C/c1ccc(Br)cc1 0.62%
O=C(NCc1cccs1)c1cc(-c2ccccn2)nc2ccc(Br)cc12 -0.39%
C=CCN1C(=O)C(O)(CC(=O)c2ccc(Cl)cc2)c2ccccc21 (centres undefined) -2.1%
CCN(c1ccccc1)S(=O)(=O)c1ccc(OCC(=O)N2CCCC2)cc1 -0.92%
O=C(c1cc(-c2cccc(O)c2)on1)N1CCc2ccccc2C1 -13.5%
COc1ccc(C)cc1-n1nnnc1SCc1nc2ccccc2c(=O)[nH]1 0.31%
CC(C)(C)C(=O)Nc1ccc(-c2cn3cccnc3n2)cc1 -0.98%
COc1ccc(NS(=O)(=O)c2ccc3oc(SCC(N)=O)nc3c2)cc1 -0.47%
CCOC(=O)CCP(=O)(O)C(O)(c1ccccc1)c1ccccc1 -1.33%
O=C(NCCCN1CCOCC1)c1cnn2c(-c3ccccc3)cc(-c3ccccc3)nc12 -3.89%
O=C(CN1CCN(C(=S)NC2CCCC2)CC1)Nc1ccc(Oc2ccccc2)cc1 -2.87%

Tm shift relative to glycine control, active:
Cc1cc(F)ccc1S(=O)(=O)Nc1ncnc2scc(-c3ccc(F)cc3)c12 10.2%
CCc1cccc2c3c([nH]c12)C(CC)(CC(=O)O)OCC3 (centres undefined) 14.4%
Cc1ccc(S(=O)(=O)N(C)c2ccc(OCC(=O)OCc3ccc(C#N)cc3)cc2)cc1 12.6%
CS(=O)(=O)c1sc(C(=O)NC(=S)Nc2ccc(OC(F)(F)F)cc2)c2c1C=CCC2 11.4%
Cc1cc(C)cc(NC(=O)C(OC(=O)c2ccc(O)cc2)c2ccccc2)c1 (centres undefined) 10.5%
Cc1cc(=O)oc2cc(OCC3CC(c4ccccc4Cl)=NO3)ccc12 (centres undefined) 11.5%
Cn1cccc1C(=O)OCC(=O)c1ccc(Br)s1 14%
CCCOc1ccc(NC(=O)CC2C(=O)N(C)C(=S)N2Cc2ccc3c(c2)OCO3)cc1 (centres undefined) 23.2%
O=c1c2ccccc2nc2n1C(CSCc1cccc(C(F)(F)F)c1)CS2 (centres undefined) 16.1%
CCN(CC)C(=O)CSC(Nc1cccc(F)c1)=C(C#N)C#N 11.7%
Cc1cccc(N=C2NN=C(c3c[nH]c4ccccc34)CS2)c1 19.3%
Cc1ccc(-c2c3c(=O)n(C)c(=O)n(C)c3cn2-c2ccccc2O)cc1 22.9%
Cc1cccc(OCc2nnc(SCc3nc4cc(C(F)(F)F)ccc4c(=O)[nH]3)o2)c1 15.6%
CCn1c(Cc2cccs2)nnc1SCC(=O)c1ccc(C)cc1 11.2%
Cc1[nH]nc(-c2ccc(OCc3cnn(-c4ccccc4)c3)cc2O)c1Oc1ccc(Cl)cc1 22.7%
O=C(N[C@@H](Cc1c[nH]c2ccccc12)C(=O)O)OCC1c2ccccc2-c2ccccc21 19.5%
O=C(Nc1ccccc1)Nc1nnc(COc2ccccc2F)s1 38.9%
C=CCNC(=O)c1ccccc1NC(=O)c1ccc(Cl)c(S(=O)(=O)Nc2cccc(C)c2C)c1 16%
O=C(COc1ccc([N+](=O)[O-])cc1)Nc1cccc(C(=O)Nc2ccccc2C(=O)O)c1 10.6%
CC(=O)Nc1ccc(OC(=O)COc2ccc(Br)cc2)cc1 17.5%
